# Results filed as inconclusive are left out. The source made the active and inactive calls. Calls come from the whole dose curve.
# Biological target: 5-hydroxytryptamine receptor 2A (Homo sapiens) (UniProt P28223)
# Assay: 5-hydroxytryptamine receptor 2A (HTR2A) small molecule antagonists, cell-based qHTS assay (AID 1963586); note: nearly all actives have a fitted effect of over 45% in size
# Settings: HTR2A-CHO cells, DOI-induced calcium flux, fluorescence; series mostly up to 61.5 µM; activity, negative = inhibition: at the top concentration
# Description: National Center for Advancing Translational Sciences [NCATS]
# Division of Preclinical Innovation [DPI]
# U.S. Environmental Protection Agency [EPA]
# National Institutes of Environmental Health Sciences [NIEHS]
# National Toxicology Program [NTP]
# U.S. Food and Drug Administration [FDA]
# The HTR2A receptor is a subtype of the 5-HT2 receptor that belongs to the serotonin receptor family and is a G protein-coupled receptor (GPCR). The HTR2A-CHO cell line stably expressing human 5-hydroxytryptamine receptor 2A (HTR2A) can be used for screening antagonists of interactions between 5-HT2 and its ligands. The HTR2A-CHO calcium flux assay is a homogeneous fluorescence-based assay for detecting the intracellular calcium level using FDSS kinetic plate reader system.
# Tox21 Assay Protocol Summary:
# HTR2A-CHO cells were dispensed at 2000 cells/3uL/well in 1536-well black-clear bottom plates using a Multidrop Dispenser. After the assay plates were incubated at a 37 C/5% CO2 incubator for 18 h, 3 uL of Dye Loading Buffer was transferred to the assay plate by a Flying Reagent Dispenser. The assay plates were incubated at 37 C for 1h. For antagonist mode, 23 nL of compounds dissolved in DMSO, positive controls or DMSO only was transferred to the assay plate by a pin tool. After 5 min incubation at room temperature, 1.5 uL of 4-Iodo-2,5-dimethoxy-alpha-methylbenzeneethanamine hydrochloride (DOI) at 4nM was added to each well. The fluorescence intensity in the plates was measured using FDSS 7000EX kinetic plate reader for 3 min at 1 sec intervals.
# % is set by controls: 0 for no effect and ±100 for the full control effect.
# Sequence of 5-hydroxytryptamine receptor 2A (Homo sapiens) (P28223 whole entry, looked up): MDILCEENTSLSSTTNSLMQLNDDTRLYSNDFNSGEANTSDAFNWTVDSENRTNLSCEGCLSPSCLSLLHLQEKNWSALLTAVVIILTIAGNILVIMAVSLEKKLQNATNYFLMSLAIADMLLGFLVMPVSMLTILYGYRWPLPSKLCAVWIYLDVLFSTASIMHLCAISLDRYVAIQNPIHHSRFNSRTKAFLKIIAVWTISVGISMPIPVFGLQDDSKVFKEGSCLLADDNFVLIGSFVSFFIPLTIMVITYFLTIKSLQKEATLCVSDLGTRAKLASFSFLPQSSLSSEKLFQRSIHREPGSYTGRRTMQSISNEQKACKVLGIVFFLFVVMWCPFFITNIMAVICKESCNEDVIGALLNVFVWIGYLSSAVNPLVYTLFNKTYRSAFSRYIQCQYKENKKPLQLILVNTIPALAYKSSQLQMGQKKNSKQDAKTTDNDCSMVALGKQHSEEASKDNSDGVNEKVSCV
Structure (SMILES),"activity, negative = inhibition",Potency
O=c1[nH]c(=O)c2ccccc2o1,5.99% [at 28.5 µM] (inactive),–
CC(C)(C)c1ccc(C(=O)CCCCl)cc1,10.1% [at 28.5 µM] (inactive),–
Cc1cccc(N)n1,-10.2% (inactive),–
NC(=O)Cc1cccc2ccccc12,-2.09% (inactive),–
OCCNCCO,-2.92% (inactive),–
COc1cccc(OC)c1,7.86% (inactive),–
CCCCc1ccc(Cl)cc1,-0.0756% (inactive),–
C=CCCC(=O)/C=C/C1C(C)=CCCC1(C)C (stereo not given),-13.5% (inactive),–
FC(F)(F)c1cccc(Cl)c1,41.2% (inactive),–
CC1=CCC(C(C)C)=CC1,3.8% (inactive),–
O=[N+]([O-])c1ccc2nc[nH]c2c1,–,inactive
CC[C@@H]1C[C@H](N(Cc2cc(C(F)(F)F)cc(C(F)(F)F)c2)C(C)=O)c2cc(C(F)(F)F)ccc2N1C(=O)OC(C)C,-3.19% (inactive),–
CC(C)(N=C=O)c1cccc(C(C)(C)N=C=O)c1,–,inactive
C#CC(O)CCC (stereo not given),1.65% (inactive),–
Cc1ccc(C(C)C)cc1O,-24.7% (inactive),–
NC(=O)c1ccc(N)cc1,-5.9% (inactive),–
CCCCC(CC)COCC1CO1 (stereo not given),–,inactive
Cc1ccc(S(=O)(=O)NC(=O)NC2CCCCCCC2)cc1,2.86% [at 28.5 µM] (inactive),–
NS(=O)(=O)c1ccccc1Cl,-12.7% (inactive),–
Cc1ccc(C)o1,-11.8% (inactive),–

Structure (SMILES),"activity, negative = inhibition",Potency
Cc1c(C(=O)c2c[nH]n(C)c2=O)ccc(S(C)(=O)=O)c1C1=NOCC1,-4.39% [at 28.5 µM] (inactive),–
CC1=CC(=O)[C@H]2C[C@@H]1C2(C)C,2.74% (inactive),–
NCCNCCNCCNCCN,–,inactive
ClC(c1ccccc1)(c1ccccc1)c1ccccc1,22.2% (inactive),–
C=CCCCCCCCCO,2.74% (inactive),–
C=C(C)C(=O)OCCCCCCCCCCCCC,-5.81% (inactive),–
Cc1cccc2cccnc12,103% (inactive),–
CCCCCc1cccc(=O)o1,-3.14% (inactive),–
O=S(=O)(O)c1cc(O)c(O)c(S(=O)(=O)O)c1,6% (inactive),–
c1cnccn1,-7.84% (inactive),–
O=C(O)c1ccc([N+](=O)[O-])cc1,–,inactive
CC(C)(C)NC(N)=O,-0.507% (inactive),–
O=C(O)c1ccc(CO)o1,-0.962% (inactive),–
CCCCC(C)C(=O)O (stereo not given),-9.56% (inactive),–
O=S(=O)(O)CCN1CCN(CCO)CC1,18.9% (inactive),–
O=[N+]([O-])c1ccccc1CCO,8.97% (inactive),–
O=C1OC(=O)c2ccccc21,17.8% (inactive),–
C1COC1,-5.41% (inactive),–
O=C(O)c1ccccc1OP(=O)(O)O,8.25% [at 28.5 µM] (inactive),–
O=[N+]([O-])c1ccccc1Nc1ccccc1,-4.27% (inactive),–
